From PubChem BioAssay AID1159580 (chemical genetic matrix, 2015)
Hit rate of the full screen: of about 5,500 compounds, about 2,000 (36%) were called active. Another 18% or so got no clear call; they are omitted. Cut-off read from the data, not from the text of the source: active = normalized growth mostly below about 0.91 (no sharp cut-off); inconclusive = no clear call, values can overlap the other calls; inactive = mostly above about 0.92. This is one part of the list.

Test: chemical genetic growth profiling, strain panel (AID 1159580);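 note: tested at 20 µM; growth read once vehicle control cultures reached saturation at 30 °C; 1 = growth at the plate median or of vehicle wells; lower values mean less growth of the strain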
Conditions: S. cerevisiae deletion strains, growth OD

Measured: normalized growth

CC(C)CCCC(C)[C@H]1CCC2C3CC[C@H]4CC(=O)CC[C@]4(C)C3CC[C@@]21C (some centres undefined)
inactive: locus YAL021C, strain ccr4, active compounds read low 0.957 | locus YAL026C, strain drs2, active compounds read low 1 | locus YAL030W, strain snc1, active compounds read low 0.996 | locus YBL061C, strain skt5, active compounds read low 0.998 | locus YBR009C, strain hhf1, active compounds read low 1.03 | locus YBR023C, strain chs3, active compounds read low 0.989 | locus YBR171W, strain sec66, active compounds read low 0.991 | locus YBR231C, strain swc5, active compounds read low 1.01 | locus YBR279W, strain paf1, active compounds read low 0.997 | locus YCL011C, strain gbp2, active compounds read low 0.975 | locus YCL016C, strain dcc1, active compounds read low 0.995 | locus YCL061C, strain MRC1, active compounds read low 0.977 | locus YCL069W, strain vba3, active compounds read low 0.992 | locus YCR088W, strain abp1, active compounds read low 0.982 | locus YDL005C, strain med2, active compounds read low 0.986 | locus YDL040C, strain nat1, active compounds read low 0.984 | locus YDR001C, strain nth1, active compounds read low 0.987 | locus YDR069C, strain doa4, active compounds read low 0.993 | locus YDR137W, strain rgp1, active compounds read low 0.958 | locus YDR159W, strain sac3, active compounds read low 0.984 | locus YDR195W, strain ref2 0.974 | locus YDR297W, strain sur2, active compounds read low 0.983 | locus YDR334W, strain swr1, active compounds read low 0.96 | locus YDR335W, strain msn5, active compounds read low 0.97 | locus YDR392W, strain spt3, active compounds read low 0.97 | locus YEL003W, strain gim4, active compounds read low 0.981 | locus YEL037C, strain rad23, active compounds read low 0.987 | locus YEL061C, strain CIN8 (second series), active compounds read low 0.98 | locus YER015W, strain faa2, active compounds read low 1.02 | locus YER016W, strain bim1, active compounds read low 0.985 | locus YER111C, strain swi4, active compounds read low 0.995 | locus YER155C, strain BEM2 (second series), active compounds read low 1.01 | locus YFR010W, strain ubp6, active compounds read low 0.969 | locus YGL167C, strain pmr1, active compounds read low 0.998 | locus YGL173C, strain kem1, active compounds read low 0.988 | locus YGL227W, strain vid30, active compounds read low 0.994 | locus YGL240W, strain doc1, active compounds read low 1.03 | locus YGL253W, strain hxk2, active compounds read low 0.984 | locus YHR013C, strain ard1, active compounds read low 0.972 | locus YHR027C, strain rpn1, active compounds read low 0.986 | locus YHR142W, strain chs7, active compounds read low 0.93 | locus YJL092W, strain hpr5, active compounds read low 0.961 | locus YJL095W, strain BCK1 (second series), active compounds read low 1.01 | locus YJL115W, strain asf1, active compounds read low 0.971 | locus YJL129C, strain trk1, active compounds read low 0.935 | locus YJL154C, strain vps35, active compounds read low 0.992 | locus YJL164C, strain tpk1, active compounds read low 0.979 | locus YJL166W, strain qcr8, active compounds read low 0.992 | locus YJL187C, strain SWE1, active compounds read low 0.991 | locus YKL160W, strain elf1, active compounds read low 0.963 | locus YKR026C, strain gcn3, active compounds read low 0.991 | locus YKR091W, strain srl3, active compounds read low 0.984 | locus YLL001W, strain dnm1, active compounds read low 0.987 | locus YLL026W, active compounds read low 0.997 | locus YLL041C, strain sdh2, active compounds read low 0.979 | locus YLR027C, strain aat2, active compounds read low 0.988 | locus YLR221C, strain rsa3, active compounds read low 0.962 | locus YLR258W, strain gsy2, active compounds read low 1.01 | locus YLR262C, strain YPT6 (second series), active compounds read low 1 | locus YLR320W, strain mms22, active compounds read low 0.993 | locus YLR342W, strain FKS1, active compounds read low 0.993 | locus YLR357W, strain rsc2, active compounds read low 0.996 | locus YLR370C, strain arc18, active compounds read low 0.98 | locus YLR384C, strain iki3, active compounds read low 0.996 | locus YML120C, strain ndi1, active compounds read low 0.949 | locus YMR058W, strain fet3, active compounds read low 0.973 | locus YMR125W, strain sto1, active compounds read low 0.981 | locus YMR129W, active compounds read low 0.957 | locus YMR205C, strain PFK2, active compounds read low 1.02 | locus YMR231W, strain pep5, active compounds read low 0.985 | locus YNL071W, strain lat1, active compounds read low 0.989 | locus YNL209W, strain ssb2, active compounds read low 0.992 | locus YNL248C, strain rpa49, active compounds read low 0.935 | locus YNL322C, strain KRE1 (second series), active compounds read low 0.981 | locus YNR049C, strain mso1, active compounds read low 0.986 | locus YOR001W, strain rrp6, active compounds read low 0.941 | locus YOR070C, strain gyp1, active compounds read low 0.994 | locus YOR080W, strain dia2, active compounds read low 0.976 | locus YOR083W, strain WHI5, active compounds read low 0.952 | locus YOR106W, strain vam3, active compounds read low 0.974 | locus YOR265W, strain rbl2, active compounds read low 0.989 | locus YOR270C, strain vph1, active compounds read low 0.981 | locus YOR290C, strain snf2, active compounds read low 0.976 | locus YPL051W, strain arl3, active compounds read low 0.975 | locus YPL078C, strain atp4, active compounds read low 0.949 | locus YPL106C, strain sse1, active compounds read low 1.01 | locus YPL240C, strain hsp82, active compounds read low 0.987

CC(=O)[C@H]1CC[C@H]2[C@@H]3CC[C@H]4C[C@H](O)CC[C@]4(C)[C@H]3C(=O)C[C@]12C
inactive: locus YAL040C, strain CLN3, active compounds read low 0.999 | locus YCL061C, strain MRC1 (second series), active compounds read low 0.995 | locus YDR363W, strain ESC2, active compounds read low 0.983 | locus YER002W, strain NOP16, active compounds read low 0.993 | locus YGR078C, strain PAC10, active compounds read low 0.994 | locus YMR263W, strain SAP30, active compounds read low 1 | locus YMR307W, strain GAS1, active compounds read low 0.981 | locus YNL175C, strain NOP13, active compounds read low 0.974 | locus YNL197C, strain WHI3, active compounds read low 0.994 | locus YNL224C, strain SQS1, active compounds read low 1.01 | locus YOR083W, strain WHI5 (second series), active compounds read low 0.997 | locus YPL055C, strain LGE1, active compounds read low 0.947
